This is a sample that favours compounds with a hit; in the whole collection about 2.4% have one here.
PABP FP inh = blocks human PABP binding to poly(A) RNA; P11940; fluorescence polarization; inhibition, % at 35 µM; 290,000 tested, 1% active; AID 2014;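 note: calls also rest on retests at 20 µM and on dose response follow-up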
eIF4E-4G inh = inhibitors of eIF4E and eIF4G interaction in translation initiation; inhibition, % at 21.7 µM; 220,000 tested, 0.37% active; P63073+Q04637; AID 782; TR-FRET eIF4E-eIF4GI(517-606) binding, 2 h;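 active = inhibition above about 30%, limit read from the data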;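 note: 0% = full FRET control wells and 100% = background wells lacking eIF4GI fragment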
PfM18AAP inh-1 = PfM18AAP enzyme inhibition | recombinant PfM18AAP, H-Glu-NHMec fluorogenic cleavage | inhibition, % at 7.35 µM | 290,000 tested, 1.2% active | AID 1822;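 active = inhibition above the campaign mean inhibition over all tested compounds plus 3 SD, cut at about 28% in these data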;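 note: 0% = plate median of test compound wells and 100% = 2 mM ZnCl2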
MLLE-PAM2 inh = inhibitors of microRNA-mediated deadenylation, human PABP1 MLLE binding. 360,000 tested, 0.36% active. inhibition, % at 20 µM. GST-MLLE / FITC-PAM2 fluorescence polarization. AID 588489. P11940; in the data active = inhibition above about 35%, passing the limit was not always enough;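 note: plate controls were DMSO wells with GST-MLLE for no effect and wells lacking GST-MLLE protein for full effect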
eIF4H inh = inhibitors of RNA binding by human eIF4H | eIF4H fluorescence polarization binding assay | inhibition, % at 35 µM | 290,000 tested, 0.94% active | AID 2012;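 note: calls also rest on retests at 20 µM and on dose response follow-up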
PERK inh = human PERK inhibition, primary cell-based screen; CHO PERK-DD fusion, SEAP luminescence translation reporter; inhibition, % at 5.6 µM; 220,000 tested, 0.17% active; AID 1416;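 active = inhibition above the mean inhibition of all tested compounds plus 3 SD, set separately per screening campaign, cut at about 2.9% in these data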;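 note: PERK kinase domain activated by AP20187 dimerizer at 100 nM; 0% = DMSO with dimerizer and 100% = rapamycin at 8.4 µM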
PfM18AAP inh-2 = confirmation of Plasmodium falciparum M18 aspartyl aminopeptidase inhibitors; shares compounds with PfM18AAP inh-1; recombinant PfM18AAP, H-Glu-NHMec fluorogenic cleavage; inhibition, % at 7.35 µM; 2,400 tested, 28% active;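 active = mean inhibition over replicate wells above the hit cutoff set for the earlier primary screen, cut at about 29% in these data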;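 note: 0% = median of test compound wells and 100% = 2 mM ZnCl2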
CTSL1 confirm = Cathepsin L (human) inhibition, confirmation; shares compounds with PfM18AAP inh-1; purified cathepsin L1, Z-Leu-Arg-MCA fluorescence; inhibition, % at 5.96 µM; 2,400 tested, under 10 active; AID 2178;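 active = average inhibition across replicates above the hit cutoff set in the earlier primary screen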;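 note: 0% = median of test compound wells and 100% = Z-Phe-Ala-diazomethylketone 1 µM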
Target sequence (P07711 whole entry, looked up): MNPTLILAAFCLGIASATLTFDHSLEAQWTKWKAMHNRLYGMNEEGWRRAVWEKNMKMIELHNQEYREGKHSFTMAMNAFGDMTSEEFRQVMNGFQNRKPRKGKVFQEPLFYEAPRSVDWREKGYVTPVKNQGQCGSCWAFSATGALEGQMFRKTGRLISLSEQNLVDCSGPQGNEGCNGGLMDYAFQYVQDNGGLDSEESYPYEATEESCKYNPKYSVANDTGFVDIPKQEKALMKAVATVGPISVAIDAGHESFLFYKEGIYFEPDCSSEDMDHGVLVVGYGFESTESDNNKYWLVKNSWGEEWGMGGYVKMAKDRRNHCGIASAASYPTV
Starred values were filed as active, the others as inactive; ? = inconclusive; . = not tested or not shown. Unless noted, the rule behind the calls is not given here.

SMILES	PABP FP inh	eIF4E-4G inh	PfM18AAP inh-1	MLLE-PAM2 inh	eIF4H inh	PERK inh	PfM18AAP inh-2	CTSL1 confirm
O=C(O)C1CCN(C(=O)CCN2C(=O)S/C(=C\c3ccccc3)C2=O)CC1	-3	.	37*	19	-9	.	-45	8
COc1ccc(/C=N/N=C2/NC(=O)C(CC(=O)NC(N)=O)S2)cc1 (centres undefined)	8	-1	-6	-1	0	1	.	.
CCC(NC(C)C)C(O)c1ccc(O)c(O)c1 (centres undefined)	3	-2	52*	13	16	2	10	-4
Cc1nc(C)c(-c2csc(Nc3cccc(O)c3)n2)s1	10	-3	1	-4	-6	1	.	.
N#CCCN(C(=O)c1ccco1)c1ccccc1	2	-2	0	6	-14	-1	.	.
O=C(COc1ccccc1)Nc1nc(-c2cccnc2)cs1	.	.	.	6	.	.	.	.
CCC(=O)Nc1nc2ccc(NC(=O)COc3ccccc3)cc2s1	12	.	43*	-1	7	.	-42	-10
Oc1ccccc1N1CCN(c2ncccn2)CC1	-3	0	42*	6	-2	0	-19	3
COc1cc(C(O)c2nc(-c3cccs3)cs2)ccc1F (centres undefined)	.	.	.	-5	.	.	.	.
C=CCn1c(-c2sccc2C)n[nH]c1=S	0	4	32*	-14	-4	1	-17	-2
CSc1cc(-c2ccncc2)nc(-c2ccc(Cl)cc2)c1	-4	.	-2	-3	6	.	.	.
COC(=O)c1ccc2c(c1)S(=O)(=O)NC(=NCc1ccco1)S2	7	5	-44	10	3	0	.	.
O=C1Nc2ccccc2/C1=C/c1ccc([N+](=O)[O-])cc1	0	.	35*	14	2	.	-2	-2
Cc1nn2c3c(cnc2c1-c1ccccc1)C(=O)CC(C)C3 (centres undefined)	.	.	7	.	.	1	.	.
O=c1[nH]c(C2CCCN(S(=O)(=O)c3ccccc3F)C2)nc2c1nnn2Cc1ccccc1Cl (centres undefined)	1	.	-3	-5	-6	.	.	.
N#C/C(=C\c1ccccc1)C(=O)Nc1nncs1	4	3	35*	-2	0	1	37*	-2
COc1ccc(S(=O)(=O)Nc2ccc(N(C)C(C)=O)cc2)cc1	6	6	5	-5	1	-1	.	.
COc1ccc(C(=O)n2cnc(N)n2)cc1	6	-14	34*	-5	-2	2	54*	-1
CCCn1c(-c2ccc(F)cc2)n[nH]c1=S	-6	-5	35*	-16	-5	1	14	1
C[C@@H]1O[C@@H](Oc2c(-c3cc(O)c(O)c(O)c3)oc3cc(O)cc(O)c3c2=O)[C@H](O)[C@H](O)[C@H]1O	-1	8	46*	0	84	1	11	-1
Cc1cc(C(C)(C)C)c(O)c(C(C)(C)C)c1	14	-1	1	-14	7	1	.	.
O=C(COc1ccccc1)NCc1n[nH]c(=S)n1-c1ccccc1	2	-1	42*	-10	-6	1	11	-2
Cc1nn(-c2ccc(F)cc2)c2nc(N)c(C#N)c(-c3ccc(O)c(O)c3)c12	2	.	69*	-31	-1	.	48*	-1
O=C(Nn1cnnc1)c1ccc(F)cc1	4	.	32*	-2	-12	.	16	1
C/C=C(/C)C(=O)Nc1cccc(C2=NOC3(C2)C[C@@H](C(N)=O)N(C(=O)[C@H]2CCC(=O)N2)C3)c1 (some centres undefined)	6	-6	.	0	-3	.	.	.
SMILES	PABP FP inh	eIF4E-4G inh	PfM18AAP inh-1	MLLE-PAM2 inh	eIF4H inh	PERK inh	PfM18AAP inh-2	CTSL1 confirm
O=C(/C=C/c1ccccc1)c1cc(Br)ccc(=O)c1O	44*	8	54*	-70	83*	1	-29	-1
CCOc1ccc2c(c1)S/C(=C\c1cccs1)C(=O)N2	10	-5	34*	-25	42	0	-33	-1
O=C(NNc1nc2ccccc2o1)c1ccccc1	0	-9	41*	-13	1	0	0	0
Oc1ccc(CNc2ccc(F)cc2)c2cccnc12	-2	15	3	27	15	0	.	.
CCN(C(=O)CSc1nc2ccc([N+](=O)[O-])cc2s1)c1c(N)n(Cc2ccccc2)c(=O)[nH]c1=O	.	.	.	-20	.	.	.	.
c1ccc(-c2nn3c(Cn4nnc5ccccc54)nnc3s2)cc1	0	5	22	26	11	0	.	.
Cc1cc(O)c(-c2cc(O)c(C)cc2O)cc1O	3	6	71*	48*	1	0	51*	-2
C=CCn1c(SCC(=O)c2ccc(O)c(O)c2)nnc1-c1cccnc1	44	9	54*	6	83	0	22	5
O=C(Sc1cccc2cccnc12)c1ccc(F)cc1	2	-7	17	.	-6	0	.	.
Cc1nnc(N/N=C/c2ccccc2C(F)(F)F)n1N	-7	.	39*	12	6	.	-34	2
NC(=O)c1cc(Cc2ccccc2)sc1NC(=O)c1ccco1	8	20	35*	25	6	-1	-21	6
Cc1ccc(S(=O)(=O)N(C)C)cc1NC(=O)C(C)N(C)CCOc1ccc(Cl)cc1 (centres undefined)	11	.	-6	-1	1	.	.	.
Oc1ccc(/C=N/N=C/c2ccc(O)c(O)c2)cc1O	19	.	81*	-6	1	.	76*	6
Cc1ccc(C2CC(C(F)(F)F)n3ncc(C(=O)NCc4ccco4)c3N2)cc1 (centres undefined)	6	4	-1	9	-4	-1	.	.
O=C(Cn1cncn1)c1ccccc1Br	3	.	39*	5	-3	.	15	-2
Cc1ccccc1C(=O)OCC(=O)Nc1cccc(S(=O)(=O)NC2=NCCC2)c1	.	.	.	0	.	.	.	.
CC(C)OCCCNC(=S)Nc1ccc(S(N)(=O)=O)cc1	4	12	49*	5	-10	1	11	-2
COc1ccc(NC(=S)NCCCc2ccccc2)cc1	-11	20	12	-53	18	1	.	.
CCN(CCCNC(=O)c1ccc(N2CCCC2=O)cc1)c1cccc(C)c1	-6	4	41*	8	-8	-1	-17	2
COc1ccc(-n2c(SCC(=O)NCc3ccco3)nc3sc4c(c3c2=O)CCN(C)C4)cc1	0	.	34*	-9	44	.	-18	-4
Cc1nn(-c2ccccc2)c2c1C(c1ccc([N+](=O)[O-])cc1)C(C#N)=C(N)O2 (centres undefined)	4	6	28	19	-5	1	0	-1
O=C1C2Sc3[nH]c(=O)sc3C(c3ccccc3)C2C(=O)N1c1ccc(Cl)cc1 (centres undefined)	16	9	36*	29	0	0	-15	-4

Bioassay records from PubChem BioAssay.
